The record followed here is PubChem BioAssay.

Experiment [1] is described as follows: inhibitors of TNFa-induced NFkB p65 translocation, primary screen, imaging, HUVEC, MLSMR starter and 10KST1 sets (AID 438;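 active = inhibition above 20% together with a positive visual image hit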;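 also: compound added about 3h40 before a 20 min TNFalpha stimulation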;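 as to inhibition: signal is the nuclear over cytoplasmic p65 intensity ratio per well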). The conditions noted are these: HUVEC TNFa-induced p65 nuclear translocation; cell count: measured here: nuclei count (cytotoxicity indicator), at 2.08 µM; inhibition: at 2 µM, stronger effect = higher value, 0% TNFa-plus-vehicle, 100% no-TNFa wells.

Experiment [2] is described as follows: reduction of polyQ htt aggregates in cells – imaging, exon1htt(103Q)mCFP cells, high-content imaging, primary screen (AID 483;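 active = visual image review flags a hit and inhibition of aggregation exceeds 20%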;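 also: compound exposure lasted 3 days before fixation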;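 as to nuclei count: percent of the per-plate median nuclei count of sample wells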). The following applies: exon1htt(103Q)mCFP cell line, aggregate imaging, at 2 µM; inhibition of aggregation: stronger effect = higher value; nuclei count: measured here: cell count, toxicity.
Experiment [3] can be described thus: endothelial E-selectin expression blockers – imaging, HUVEC, immunofluorescence, MLSMR starter and 10KST1 sets, primary screen (AID 487;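 active = visually confirmed hit in the image check and inhibition above 20%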;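 as to inhibition: signal is fraction of cell area covered by stained E-selectin grains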;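 as to nuclei count: 100% = median nuclei count of all wells on the same plate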). The conditions noted are these: HUVEC TNFalpha-induced E-selectin immunofluorescence imaging, at 2 µM; inhibition: stronger effect = higher value; nuclei count: measured here: cell number, toxicity.
The target in experiment [4] is Voltage-gated potassium channel subunit beta-2 (Rattus norvegicus) (UniProt P62483). Briefly: inhibitors of rat Kvbeta2 reductase activity – biochemical, NADPH fluorescence, primary screen (AID 622;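 active = fluorescence slope higher than the sample average by over 3 SD, cut at about -0.22 in these data, passing the limit was not always enough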;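 also: slope of raw intensity against log time taken from 70 to 1610 s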). The conditions noted are these: recombinant KvBeta, 4-cyanobenzaldehyde reduction, at 10 µM, stronger effect = higher value.
Voltage-gated potassium channel subunit beta-2 (Rattus norvegicus), sequence (P62483 whole entry, looked up): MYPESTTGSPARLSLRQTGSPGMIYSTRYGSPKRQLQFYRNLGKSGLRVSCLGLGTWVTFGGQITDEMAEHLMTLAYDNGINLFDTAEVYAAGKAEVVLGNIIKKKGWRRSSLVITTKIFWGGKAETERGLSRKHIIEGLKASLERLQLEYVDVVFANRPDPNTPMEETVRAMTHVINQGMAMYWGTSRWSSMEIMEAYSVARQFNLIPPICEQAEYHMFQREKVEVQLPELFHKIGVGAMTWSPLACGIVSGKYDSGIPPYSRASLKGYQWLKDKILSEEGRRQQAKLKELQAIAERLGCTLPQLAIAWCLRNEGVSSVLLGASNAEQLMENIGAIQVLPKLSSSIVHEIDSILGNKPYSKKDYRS
Experiment [5] has the same target. The experiment is described as follows: enhancers of rat Kvbeta2 NADPH turnover – biochemical, NADPH fluorescence, primary screen (AID 623).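 Also: fluorescence intensity change per second fitted from 20 to 320 s.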 The conditions noted are these: Recombinant KvBeta, NADPH fluorescence decrease slope, 10 min; at 10 µM; stronger effect = lower value.
The target in experiment [6] is Alpha-2C adrenergic receptor (Homo sapiens) (UniProt P18825). The experiment is described as follows: compounds altering alpha2C-coupled GIRK flux – cell-based, HEK293 alpha2C/GIRK1/2, thallium flux, primary screen (AID 624;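 active = fluorescence slope after compound addition differing from the mean of all screened samples at 99.7% confidence, in either direction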;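 also: slope of fluorescence ratio to pre-addition baseline per second over 15 to 24 s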). The conditions noted are these: thallium flux BTC fluorescence, at 10 µM, actives lie on both sides.
Alpha-2C adrenergic receptor (Homo sapiens), sequence (P18825 whole entry, looked up): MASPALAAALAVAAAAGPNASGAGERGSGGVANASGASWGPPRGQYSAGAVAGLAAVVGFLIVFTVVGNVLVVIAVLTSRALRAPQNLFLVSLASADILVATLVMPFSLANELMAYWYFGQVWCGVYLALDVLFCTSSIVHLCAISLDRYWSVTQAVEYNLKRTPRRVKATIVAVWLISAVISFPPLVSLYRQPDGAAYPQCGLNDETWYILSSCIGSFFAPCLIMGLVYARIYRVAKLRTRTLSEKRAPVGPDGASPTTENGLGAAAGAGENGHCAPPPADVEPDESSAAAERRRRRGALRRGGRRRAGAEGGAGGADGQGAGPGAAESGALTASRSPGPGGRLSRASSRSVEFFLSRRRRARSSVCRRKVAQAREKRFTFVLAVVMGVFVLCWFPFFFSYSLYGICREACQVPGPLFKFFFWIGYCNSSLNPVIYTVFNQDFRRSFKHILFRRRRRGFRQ
Experiment [7] can be described thus: blockers of RIG-like receptor reporter activation – cell-based, Sendai virus stimulus, luciferase, 10K MLSCN set, TLR/RLR signaling modifier project, primary screen (AID 602276;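 active = inhibition at or above 50% at 10 µM; inactive = inhibition below 50%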;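 also: firefly luciferase from ISG56 promoter only with Renilla not read in this screen; 0% = Sendai virus plus DMSO and 100% = medium plus DMSO without virus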). The following applies: HEK293 RL24 IRF3 luciferase reporter, at 10 µM, stronger effect = higher value. On the technique in general: A reporter such as luciferase makes a cellular process visible.

A short description of experiment [8]: TLR3 IRF3 reporter activation blockers – cell-based, poly I:C stimulus, luciferase, 10K MLSCN set, primary screen (AID 602277;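 active = inhibition of the reporter signal at or above 50%; inactive = inhibition below 50%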). The conditions noted are these: HEK293-TLR3 RL24 IRF3 luciferase reporter, at 10 µM, stronger effect = higher value.

Each structure is given as a SMILES string. The source made the active and inactive calls.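 The calls were made as follows, unless noted: active = NADPH fluorescence slope more negative than the mean of all samples by about 3 SD, 99.7% confidence; inactive = the rest.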

Consider `CCCCc1ccc(NC(=O)N[C@H](C(=O)O)C(C)C)cc1`, for which, in experiment [1], the cell count turned out to be 388. Further, the inhibition was -19.8% (inactive) in experiment [1], -26.2% (inactive) in experiment [3], -0.498% (inactive) in experiment [7] and -7.11% (inactive) in experiment [8]. Further, in experiment [2], the inhibition of aggregation is -0.3% (inactive). The nuclei count in experiment [2] turned out to be 89.1%; in experiment [3], 84.1%. Besides, in experiment [4], the fluorescence slope is -0.481 (inactive). In experiment [5], the NADPH fluorescence slope was 1.8e-05 (inactive). Moreover, in experiment [6], the slope was 0.00552 (inactive).
Take `COc1ccc(C)cc1S(=O)(=O)Nc1cccnc1`: in experiment [1], the cell count is 283. The inhibition is 0.4% (inactive) in experiment [1], -61.4% (inactive) in experiment [3], 25.8% (inactive) in experiment [7] and 25.5% (inactive) in experiment [8]. For the same molecule, in experiment [2], the inhibition of aggregation is 13.9% (inactive). The figures for the nuclei count in experiment [2] and in experiment [3] were 78.8% and 90%, respectively. The fluorescence slope in experiment [4] is -0.475 (inactive). Also, the NADPH fluorescence slope in experiment [5] was -3.8e-05 (inactive). Moreover, the slope in experiment [6] was 0.00515 (inactive).
As for `COc1ccc(C2N(C(=O)c3ccccc3)CCN2C(=O)c2ccccc2)cc1`, the cell count in experiment [1] came out at 488. The inhibition in experiment [1] is -13.6% (inactive); in experiment [3], -13.7% (inactive); in experiment [7] it was 7.08% (inactive); in experiment [8] it was 24.3% (inactive). The inhibition of aggregation in experiment [2] was -2.8% (inactive). In addition, the nuclei count was found to be 71.9% in experiment [2] and 92.4% in experiment [3]. Also, in experiment [4], the fluorescence slope is -0.427 (inactive). Further, the NADPH fluorescence slope in experiment [5] is -7.3e-05 (inactive). The slope in experiment [6] was 0.00622 (inactive).
`O=C1c2ccccc2S(=O)(=O)N1CC(O)Cn1c2ccccc2c2ccccc21` (stereo not drawn): the cell count in experiment [1] is 397. The inhibition in experiment [1] was 1% (inactive); in experiment [3] it was -121% (inactive); in experiment [7], 5.13% (inactive); in experiment [8] it was 30.2% (inactive). Besides, in experiment [2], the inhibition of aggregation was 8.8% (inactive). Moreover, the nuclei count in experiment [2] came to 105%; in experiment [3], 118%. Moreover, the fluorescence slope in experiment [4] was -0.421 (inactive). The NADPH fluorescence slope in experiment [5] is -4.3e-05 (inactive). Moreover, the slope in experiment [6] is 0.00434 (inactive).
On to `COc1ccc(-c2nc(C)sc2CC(=O)O)cc1`, for which the cell count in experiment [1] is 533. The inhibition was -15.7% (inactive) in experiment [1], -1.1% (inactive) in experiment [3], 11.4% (inactive) in experiment [7] and 28.3% (inactive) in experiment [8]. Moreover, in experiment [2], the inhibition of aggregation was 21% (inactive). Further, the nuclei count stood at 93.9% in experiment [2] and 101% in experiment [3]. In addition, the fluorescence slope in experiment [4] was -0.463 (inactive). In addition, in experiment [5], the NADPH fluorescence slope was -8.6e-06 (inactive). The slope in experiment [6] was 0.00658 (inactive).
On to `COC(=O)c1c(O)ccc(Oc2ccccc2)c1C(=O)OC`, for which the cell count in experiment [1] amounted to 667. For the same molecule, the inhibition in experiment [1] was -5.3% (inactive); in experiment [3] it was -17.9% (inactive); in experiment [7], 15.3% (inactive); in experiment [8] it was 21.8% (inactive). For the same molecule, the inhibition of aggregation in experiment [2] was 28.9% (inactive). In addition, the figures for the nuclei count in experiment [2] and in experiment [3] were 71.8% and 107%, respectively. Further, in experiment [4], the fluorescence slope was -0.257 (inactive). Besides, in experiment [5], the NADPH fluorescence slope is -2.9e-06 (inactive). For the same molecule, the slope in experiment [6] was 0.0066 (inactive).
As to `CCn1cc(C(C)NC(=O)COc2ccc(Cl)cc2C)c(C)n1` (stereo not drawn), the cell count in experiment [1] stood at 713. In addition, the inhibition in experiment [1] is -14.6% (inactive); in experiment [3], -64.7% (inactive); in experiment [7], 1.5% (inactive); in experiment [8], 14.6% (inactive). For the same molecule, the inhibition of aggregation in experiment [2] was 0.6% (inactive). Besides, the nuclei count was 130% in experiment [2] and 105% in experiment [3]. In addition, the fluorescence slope in experiment [4] was -0.404 (inactive). Moreover, the NADPH fluorescence slope in experiment [5] is -2.9e-05 (inactive). Moreover, in experiment [6], the slope was 0.00313 (inactive).
Take `CN(C)CCN1C(=O)C(O)=C(C(=O)c2cc3ccccc3o2)C1c1ccc(N(C)C)cc1` (stereo not drawn): the cell count in experiment [1] amounted to 577. Besides, the inhibition in experiment [1] is 5.8% (inactive); in experiment [3] it was 23.3% (inactive); in experiment [7], 7.8% (inactive); in experiment [8] it was 27.2% (inactive). Moreover, the inhibition of aggregation in experiment [2] is 11.6% (inactive). The nuclei count in experiment [2] was found to be 95.2%; in experiment [3], 109%. In experiment [4], the fluorescence slope was -0.549 (inactive). For the same molecule, the NADPH fluorescence slope in experiment [5] is -2.9e-05 (inactive). In addition, the slope in experiment [6] is 0.00711 (inactive).
In the case of `COc1ccc(C(C)N2CC34C=CC(O3)C(C(=O)OCC(C)C)C4C2=O)cc1` (stereo not drawn), in experiment [1], the cell count was 589. The inhibition in experiment [1] is 9.1% (inactive); in experiment [3], 8.2% (inactive); in experiment [7], 13.5% (inactive); in experiment [8], 23.7% (inactive). In addition, the inhibition of aggregation in experiment [2] was 3.8% (inactive). Moreover, the nuclei count in experiment [2] came to 75.7%; in experiment [3], 93.5%. The fluorescence slope in experiment [4] was -0.541 (inactive). For the same molecule, the NADPH fluorescence slope in experiment [5] is -4.3e-05 (inactive). In addition, the slope in experiment [6] was 0.00626 (inactive).
Consider `O=P(O)(CCc1ccccc1)CN1CCCCC1`, for which the cell count in experiment [1] was 446. Also, the inhibition in experiment [1] is -6.3% (inactive); in experiment [3] it was -137% (inactive); in experiment [7], -8.42% (inactive); in experiment [8] it was -0.191% (inactive). For the same molecule, the inhibition of aggregation in experiment [2] was -8.7% (inactive). The nuclei count came to 100% in experiment [2] and 108% in experiment [3]. Also, the fluorescence slope in experiment [4] was -0.419 (inactive). Further, the NADPH fluorescence slope in experiment [5] is 5e-05 (inactive). The slope in experiment [6] is 0.00723 (inactive).
In the case of `CCCN1CCC(NC(=O)Nc2ccc(OC)c(OC)c2)CC1`, the cell count in experiment [1] came to 308. Also, the inhibition in experiment [1] is -0.5% (inactive); in experiment [3] it was -43.3% (inactive); in experiment [7], 9.89% (inactive); in experiment [8], 33.2% (inactive). The inhibition of aggregation in experiment [2] was 12.6% (inactive). In addition, the nuclei count in experiment [2] was determined as 87.5%; in experiment [3] it was 107%. In experiment [4], the fluorescence slope was -0.383 (inactive). Besides, the NADPH fluorescence slope in experiment [5] is 1.9e-05 (inactive). The slope in experiment [6] is 0.00372 (inactive).
On to `CCCc1ccc(S(=O)(=O)NCCc2ccncc2)cc1`, for which the cell count in experiment [1] is 352. The inhibition was -15.7% (inactive) in experiment [1], -94.2% (inactive) in experiment [3], -3.61% (inactive) in experiment [7] and -11.2% (inactive) in experiment [8]. Moreover, the inhibition of aggregation in experiment [2] was -25.5% (inactive). The nuclei count in experiment [2] was found to be 109%; in experiment [3], 121%. Besides, the fluorescence slope in experiment [4] was -0.585 (inactive). For the same molecule, the NADPH fluorescence slope in experiment [5] was -2.4e-05 (inactive). In experiment [6], the slope is 0.00524 (inactive).
In the case of `COc1ccc2nc3oc(C(=O)NC4CCN(Cc5ccccc5)CC4)cc3cc2c1`, the cell count in experiment [1] is 237. For the same molecule, the inhibition in experiment [1] is -1.3% (inactive); in experiment [3], -9.9% (inactive); in experiment [7] it was -32.2% (inactive); in experiment [8], -53.8% (inactive). In addition, the inhibition of aggregation in experiment [2] was -19% (inactive). In addition, the nuclei count came out at 107% in experiment [2] and 110% in experiment [3]. The fluorescence slope in experiment [4] was -0.122 (active). The NADPH fluorescence slope in experiment [5] was -8.2e-06 (inactive). In addition, the slope in experiment [6] was 0.00404 (inactive).

A word on the inhibition: it is the drop in the measured response relative to a control, in per cent.
